Measurements: PubChem BioAssay (EPA / NIEHS)
Activity calls are given as the source filed them. Rule for the calls: active = hit-call score of the fitted dose curve at least 0.9, where 1 is the maximum; inactive = score below 0.9.

Experiments:
[1] = read-out: Human Leukocyte Antigen - DR isotype (HLADR), HLA-DRA (gene 3122); assay: BSK_3C_HLADR: BioMAP Diversity Plus: 3C Assay for Human Leukocyte Antigen - DR isotype (HLADR) Biomarker Activity (AID 2283019); details: primary human endothelial cells (HUVEC); actives raise or lower the signal
Summary of the method: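 ELISA readout of surface HLA-DR on human umbilical vein endothelium, taken 24 h after chemical treatment. Gain- and loss-of-signal were both fitted relative to DMSO.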

[2] = read-out: Interleukin-8 (IL8), CXCL8 (gene 3576); assay: BSK_3C_IL8: BioMAP Diversity Plus: 3C Assay for Interleukin-8 (IL8) Biomarker Activity (AID 2283020); details: primary human endothelial cells (HUVEC); actives raise or lower the signal
Summary of the method: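 IL-8 was measured by ELISA in HUVEC cultures 24 h after chemical dosing, with gain or loss of signal fitted relative to DMSO. Parallel SRB total-protein staining tracked overt cytotoxicity.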

[3] = read-out: Monokine induced gamma interferon (MIG), CXCL9 (gene 4283); assay: BSK_3C_MIG: BioMAP Diversity Plus: 3C Assay for Monokine induced gamma interferon (MIG) Biomarker Activity (AID 2283021); details: primary human endothelial cells (HUVEC); actives raise or lower the signal;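 for AC50: MIG protein level measured by immunoassay in the treated endothelial cultures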
Summary of the method: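 ELISA measurement of MIG in human umbilical vein endothelial cells 24 h after treatment. Cytotoxicity tracked by SRB staining in parallel cultures; gain or loss of signal fitted relative to DMSO.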

[4] = BSK_3C_SRB: Viability Assessment in the BioMAP Diversity Plus: 3C Assay (AID 2283023); details: primary human endothelial cells (HUVEC);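 note: cells read 24 h after compound dosing; fitted both ways against DMSO so a hit may be signal rise or drop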
Summary of the method: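 Absorbance at 560 nm of sulforhodamine B-stained (0.1%) total protein served as a cytotoxicity readout in human umbilical vein endothelial cells, 24 h after chemical treatment. Signal was fitted bidirectionally relative to DMSO.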

[5] = read-out: Matrix Metallopeptidase 1 (MMP1), MMP1 (gene 4312); assay: BSK_BE3C_MMP1: BioMAP Diversity Plus: BE3C Assay for Matrix Metallopeptidase 1 (MMP1) Biomarker Activity (AID 2283024); details: primary human bronchial epithelial cells; actives raise or lower the signal
Summary of the method: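 ELISA measurement of MMP-1 after 24 h compound exposure of primary human bronchial epithelial cells. Changes in either direction fitted relative to DMSO; parallel SRB staining checked overt cytotoxicity.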

[6] = BSK_3C_Vis: BioMAP Diversity Plus: 3C Assay for Morphology Visualization (AID 2283025); details: primary human endothelial cells (HUVEC);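 note: fitted both ways so gain or loss versus DMSO counts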;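 for AC50: light microscopy image of cell morphology used as background control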
Summary of the method: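 Light-microscopy visualization of HUVEC cultures at 24 h post-treatment, with DMSO as baseline for bidirectional fitting.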

[7] = read-out: Pselectin, SELP (gene 6403); assay: BSK_4H_Pselectin: BioMAP Diversity Plus: 4H Assay for Pselectin Biomarker Activity (AID 2283026); details: primary human endothelial cells (HUVEC); actives raise or lower the signal
Summary of the method: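 ELISA of surface P-selectin on HUVEC, 24 h after dosing, with parallel SRB staining (0.1% after 10% TCA fixation, 560 nm) for overt cytotoxicity. Activity fitted in both directions relative to DMSO.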

[8] = BSK_BE3C_SRB: Viability Assessment in the BioMAP Diversity Plus: BE3C Assay (AID 2283028); details: primary human bronchial epithelial cells;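 for AC50: fitted both ways so AC50 may mark signal gain or loss versus DMSO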
Summary of the method: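 Cells (human bronchial epithelial, primary) are treated with chemicals, and after 24 h the parallel cultures are fixed in 10% TCA. These are then stained with 0.1% SRB and read at 560 nm. Gain or loss of signal is fitted relative to DMSO.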

[9] = read-out: Thrombomodulin, THBD (gene 7056); assay: BSK_3C_Thrombomodulin: BioMAP Diversity Plus: 3C Assay for Thrombomodulin Biomarker Activity (AID 2283029); details: primary human endothelial cells (HUVEC); actives raise or lower the signal
Summary of the method: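 ELISA measurement of thrombomodulin on HUVEC surface 24 h after chemical dosing; activity fitted in both directions relative to DMSO vehicle.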

[10] = read-out: Urokinase-type plasminogen activator receptor (uPAR), PLAUR (gene 5329); assay: BSK_4H_uPAR: BioMAP Diversity Plus: 4H Assay for Urokinase-type plasminogen activator receptor (uPAR) Biomarker Activity (AID 2283030); details: primary human endothelial cells (HUVEC); actives raise or lower the signal
Summary of the method: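 Cell-surface uPAR ELISA signal, measured 24 h after dosing human umbilical vein endothelial cells, was analyzed with bidirectional fitting relative to DMSO. Parallel SRB staining of total protein tracked overt cytotoxicity.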

[11] = read-out: Vascular endothelial growth factor receptor 2 (Homo sapiens) (UniProt P35968); assay: BSK_4H_VEGFRII: BioMAP Diversity Plus: 4H Assay for Vascular endothelial growth factor receptor 2 (VEGFR2) Biomarker Activity (AID 2283031); details: primary human endothelial cells (HUVEC); actives raise or lower the signal;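 for AC50: cell-surface VEGFR2 protein level quantified by ELISA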
Summary of the method: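 ELISA read-out of VEGFRII in primary human umbilical vein endothelium, taken 24 h after chemical treatment. Responses are expressed relative to DMSO, with bidirectional fitting.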

[12] = read-out: Human Leukocyte Antigen - DR isotype (HLADR), HLA-DRA (gene 3122); assay: BSK_BE3C_HLADR: BioMAP Diversity Plus: BE3C Assay for Human Leukocyte Antigen - DR isotype (HLADR) Biomarker Activity (AID 2283032); details: primary human bronchial epithelial cells; actives raise or lower the signal
Summary of the method: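 Cell-surface HLA-DR ELISA readout at 24 h after dosing in the BE3C primary human lung bronchial epithelial system; gain or loss of signal against DMSO, with parallel sulforhodamine B staining of total protein for overt cytotoxicity.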

[13] = read-out: Vascular cell adhesion molecule 1 (VCAM1), VCAM1 (gene 7412); assay: BSK_4H_VCAM1: BioMAP Diversity Plus: 4H Assay for Vascular cell adhesion molecule 1 (VCAM1) Biomarker Activity (AID 2283033); details: primary human endothelial cells (HUVEC); actives raise or lower the signal
Summary of the method: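 VCAM-1 ELISA read 24 h after chemical dosing of HUVEC in the BioMAP 4H system, with gain or loss of signal fitted relative to DMSO. Parallel SRB staining (560 nm) checked overt cytotoxicity.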

[14] = read-out: Interferon-gamma inducible Protein 10 (IP10), CXCL10 (gene 3627); assay: BSK_BE3C_IP10: BioMAP Diversity Plus: BE3C Assay for Interferon-gamma inducible Protein 10 (IP10) Biomarker Activity (AID 2283034); details: primary human bronchial epithelial cells; actives raise or lower the signal
Summary of the method: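 IP-10 quantified by ELISA in human primary bronchial epithelial cell cultures at 24 hours post-dosing. Gain or loss of signal fitted relative to DMSO; parallel SRB staining assessed overt cytotoxicity.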

[15] = read-out: Monokine induced gamma interferon (MIG), CXCL9 (gene 4283); assay: BSK_BE3C_MIG: BioMAP Diversity Plus: BE3C Assay for Monokine induced gamma interferon (MIG) Biomarker Activity (AID 2283035); details: primary human bronchial epithelial cells; actives raise or lower the signal
Summary of the method: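 Dose cells (human primary bronchial epithelial), incubate 24 h, quantify MIG by ELISA, then fit concentration–response in both directions relative to DMSO control.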

[16] = read-out: Transforming growth factor beta 1 (TGFb1), TGFB1 (gene 7040); assay: BSK_BE3C_TGFb1: BioMAP Diversity Plus: BE3C Assay for Transforming growth factor beta 1 (TGFb1) Biomarker Activity (AID 2283036); details: primary human bronchial epithelial cells; actives raise or lower the signal
Summary of the method: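 ELISA readout of TGF-b1 from human lung bronchial epithelial primary cells, taken 24 h post-treatment. Gain or loss of signal fitted relative to DMSO baseline, with parallel SRB staining for overt cytotoxicity.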

[17] = read-out: Plasminogen activator inhibitor-1 (PAI1), SERPINE1 (gene 5054); assay: BSK_BE3C_PAI1: BioMAP Diversity Plus: BE3C Assay for Plasminogen activator inhibitor-1 (PAI1) Biomarker Activity (AID 2283037); details: primary human bronchial epithelial cells; actives raise or lower the signal
Summary of the method: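 PAI-1 was measured by ELISA in human primary bronchial epithelial cultures 24 h after chemical dosing, with cytotoxicity checked by SRB total-protein staining in parallel cultures. Activity was fitted in both directions relative to DMSO.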

[18] = read-out: urokinase plasminogen activator (uPA), PLAU (gene 5328); assay: BSK_BE3C_uPA: BioMAP Diversity Plus: BE3C Assay for urokinase plasminogen activator (uPA) Biomarker Activity (AID 2283038); details: primary human bronchial epithelial cells; actives raise or lower the signal
Summary of the method: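 Bronchial epithelial cells (human, primary); chemical 24 h; uPA by ELISA; bidirectional fit vs DMSO. SRB (0.1%, after 10% TCA fixation, 560 nm) in parallel cultures for cytotoxicity.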

[19] = BSK_4H_SRB: Viability Assessment in the BioMAP Diversity Plus: 4H Assay (AID 2283027); details: primary human endothelial cells (HUVEC);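 note: cells exposed to compound for 24 h before staining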;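 for AC50: curves fitted both ways versus DMSO so AC50 may be loss or gain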
Summary of the method: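 HUVEC, 24 h post-dose; 10% TCA fix, 0.1% SRB stain, A560 nm. Total protein = overt cytotoxicity, parallel to biomarker read. Bidirectional fit vs DMSO baseline.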

Measured: AC50

Nc1nc(N)nc(NC2CC2)n1
not listed: [19]
inactive: all other assays above

CC(C)[C@H](C(=O)O[C@H](C#N)c1cccc(Oc2ccccc2)c1)c1ccc(Cl)cc1
active: [1] 12.9 µM | [4] 5.72 µM | [13] 2.95 µM
not listed: [8] | [19]
inactive: all other assays above

CCCCOC(=O)c1ccccc1C(=O)O
active: [6] 0.28 µM
not listed: [10]
inactive: all other assays above

CC(C1CC1)C(O)(Cn1cncn1)c1ccc(Cl)cc1 (centres undefined)
not listed: [10] | [19]
inactive: all other assays above

COc1cccc(C(=O)NN(C(=O)c2cc(C)cc(C)c2)C(C)(C)C)c1C
active: [6] 39 µM
not listed: [10]
inactive: all other assays above

COP(=O)(OC)OC(Br)C(Cl)(Cl)Br (centres undefined)
inactive: [5] | [9]
active: [1] 14.9 µM | [2] 34.9 µM | [3] 35.2 µM | [4] 28.8 µM | [6] 16.3 µM | [7] 13.2 µM | [19] 29 µM | [8] 25 µM | [10] 27.9 µM | [11] 31.1 µM | [12] 27.7 µM | [13] 30.7 µM | [14] 30.3 µM | [15] 30.8 µM | [16] 33.1 µM | [17] 27.9 µM | [18] 32 µM

CCCCOC(=O)[C@@H](C)Oc1ccc(Oc2ccc(C#N)cc2F)cc1
not listed: [10]
inactive: all other assays above

CNC(=O)ON=C(SC)C(=O)N(C)C
active: [6] 39 µM
not listed: [19]
inactive: all other assays above

CCCOCC(=Nc1ccc(Cl)cc1C(F)(F)F)n1ccnc1
active: [1] 26.8 µM | [2] 33.7 µM | [3] 35.1 µM | [4] 31 µM | [5] 34 µM | [6] 20 µM | [7] 29.8 µM | [8] 20 µM | [9] 35 µM | [10] 36.7 µM | [12] 25.7 µM | [13] 30.7 µM | [14] 32.3 µM | [15] 35.3 µM | [17] 30.9 µM | [18] 34.5 µM
